# In the supplement of paper PMC8728848:
# Many of the other results were omitted from the sample, so the strongest signals are more common in it than they were.
# What was measured:
# Experiment in all cases: glycan array binding signal (z-score within array); higher = stronger binding
# Conditions in all cases: glycan notation: IUPAC condensed, linker removed; mutation: K348A
# Fuc(a1-2)Gal(b1-4)GlcNAc = target: Fuc(a1-2)Gal(b1-4)GlcNAc
# Procedure, shortened: (§1)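 From the Consortium for Functional Glycomics database, 3228 arrays were curated, keeping only those whose protein sequence was available. Binding is given as a within-array Z-score averaged across arrays sharing a protein sequence and across linkers. Negative Z-scores can be read as non-binding.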
# [1] = target: Fuc(a1-2)Gal(b1-4)[Fuc(a1-3)]GlcNAc(b1-3)Gal(b1-4)[Fuc(a1-3)]GlcNAc(b1-3)Gal(b1-4)[Fuc(a1-3)]GlcNAc
# Procedure, shortened: as §1
# [2] = target: Fuc(a1-2)[Gal(a1-3)]Gal(b1-4)[Fuc(a1-3)]GlcNAc
# Procedure, shortened: as §1
# [3] = target: Fuc(a1-2)[GalNAc(a1-4)]Gal(b1-4)GlcNAc
# Procedure, shortened: as §1
# Fuc(a1-3)GlcNAc = target: Fuc(a1-3)GlcNAc
# Procedure, shortened: as §1
# [4] = target: Fuc(a1-3)[Gal(b1-4)]GlcNAc(b1-2)Man(a1-3)[Fuc(a1-3)[Gal(b1-4)]GlcNAc(b1-2)Man(a1-6)]Man(b1-4)GlcNAc(b1-4)GlcNAc
# Procedure, shortened: as §1
# [5] = target: Fuc(a1-3)[Gal(b1-4)]GlcNAc(b1-4)Gal(b1-4)[Fuc(a1-3)]GlcNAc
# Procedure, shortened: as §1
# [6] = target: Fuc(a1-3)[Gal(b1-4)]GlcNAc6S
# Procedure, shortened: as §1
# [7] = target: Gal(b1-3)[Neu5Ac(b2-6)]GalNAc
# Procedure, shortened: as §1
# [8] = target: Gal(b1-4)GalNAc(a1-3)[Fuc(a1-2)]Gal(b1-4)GlcNAc
# Procedure, shortened: as §1
# [9] = target: Gal(b1-4)GlcNAc(b1-3)[Gal(b1-4)GlcNAc(b1-6)]Gal(b1-4)GlcNAc
# Procedure, shortened: as §1
# [10] = target: Gal(b1-4)GlcNAc(b1-6)GalNAc
# Procedure, shortened: as §1
# GalNAc(b1-4)GlcNAc = target: GalNAc(b1-4)GlcNAc
# Procedure, shortened: as §1
# Glc(a1-4)Glc = target: Glc(a1-4)Glc
# Procedure, shortened: as §1
# Glc(b1-4)Glc = target: Glc(b1-4)Glc
# Procedure, shortened: as §1
# [11] = target: GlcNAc(b1-3)[GlcNAc(b1-6)]Gal(b1-4)GlcNAc
# Procedure, shortened: as §1
# [12] = target: Man(a1-2)Man(a1-2)Man(a1-6)[Man(a1-3)]Man
# Procedure, shortened: as §1
# [13] = target: Man(a1-2)Man(a1-3)[Man(a1-2)Man(a1-6)]Man
# Procedure, shortened: as §1
# [14] = target: Man(a1-2)Man(a1-3)[Man(a1-2)Man(a1-6)]Man(a1-6)[Man(a1-2)Man(a1-2)Man(a1-3)]Man
# Procedure, shortened: as §1
# [15] = target: Man(a1-3)[Man(a1-6)]Man(a1-6)[Man(a1-2)Man(a1-3)]Man(b1-4)GlcNAc(b1-4)GlcNAc
# Procedure, shortened: as §1
# [16] = target: Man(a1-3)[Man(a1-6)]Man(a1-6)[Man(a1-3)]Man
# Procedure, shortened: as §1
# [17] = target: Neu5Ac(a2-3)Gal(b1-3)GalNAc(b1-4)[Neu5Ac(a2-3)]Gal(b1-4)Glc
# Procedure, shortened: as §1
# [18] = target: Neu5Ac(a2-3)Gal(b1-3)[Fuc(a1-4)]GlcNAc(b1-3)Gal(b1-4)[Fuc(a1-3)]GlcNAc
# Procedure, shortened: as §1
# [19] = target: Neu5Ac(a2-3)Gal(b1-4)[Fuc(a1-3)]GlcNAc(b1-3)Gal
# Procedure, shortened: as §1
# [20] = target: Neu5Ac(a2-3)Gal(b1-4)[Fuc(a1-3)]GlcNAc(b1-6)[Gal(b1-3)]GalNAc
# Procedure, shortened: as §1
# Neu5Ac(a2-6)Gal(b1-4)Glc = target: Neu5Ac(a2-6)Gal(b1-4)Glc
# Procedure, shortened: as §1
# [21] = target: Neu5Gc(a2-3)Gal(b1-3)[Fuc(a1-4)]GlcNAc
# Procedure, shortened: as §1
binder,measurement,setting,value
Surfactant Protein D (Human); Neck + Carbohydrate Recognition Domain (NCRD) (Homo sapiens) (protein) MLLFLLSALVLLTQPLGYLEAEMKTYSHRTMPSACTLVMCSSVESGLPGRDRDGREGPRGEKGDPGLPGAAGQAGMPGQAGPVGPKGDNGSVGEPGPKGDTGPSGPPGPPGVPGPAGREGALGKQGNIGPQGKPGPKGEAGPKGEVGAPGMQGSAGARGLAGPKGERGVPGERGVPGNTGAAGSAGAMGPQGSPGARGPPGLKGDKGIPGDKGAKGESGLPDVASLRQQVEALQGQVQHLQAAFSQYKKVELFPNGQSVGEKIFKTAQFVKPFTEAQLLCTQAGGQLASPRSAAENAALQQLVVAKNEAAFLSMTDSKTEGKFTYPTGESLVYSNWAPGEPNDDGGSEDCVEIFTNGKWNDRACGEARLVVCEF,glycan array binding signal (z-score),Fuc(a1-2)Gal(b1-4)GlcNAc,-0.173
same,glycan array binding signal (z-score),[1],-0.151
same,glycan array binding signal (z-score),[2],-0.148
same,glycan array binding signal (z-score),[3],-0.151
same,glycan array binding signal (z-score),Fuc(a1-3)GlcNAc,-0.116
same,glycan array binding signal (z-score),[4],-0.176
same,glycan array binding signal (z-score),[5],-0.134
same,glycan array binding signal (z-score),[6],-0.17
same,glycan array binding signal (z-score),[7],-0.09
same,glycan array binding signal (z-score),[8],-0.175
same,glycan array binding signal (z-score),[9],-0.175
same,glycan array binding signal (z-score),[10],-0.173
same,glycan array binding signal (z-score),GalNAc(b1-4)GlcNAc,-0.165
same,glycan array binding signal (z-score),Glc(a1-4)Glc,-0.171
same,glycan array binding signal (z-score),Glc(b1-4)Glc,-0.16
same,glycan array binding signal (z-score),[11],-0.177
same,glycan array binding signal (z-score),[12],8.57
same,glycan array binding signal (z-score),[13],7.38
same,glycan array binding signal (z-score),[14],8.69
same,glycan array binding signal (z-score),[15],6.04
same,glycan array binding signal (z-score),[16],6.52
same,glycan array binding signal (z-score),[17],-0.156
same,glycan array binding signal (z-score),[18],0.451
same,glycan array binding signal (z-score),[19],-0.173
same,glycan array binding signal (z-score),[20],-0.015
same,glycan array binding signal (z-score),Neu5Ac(a2-6)Gal(b1-4)Glc,-0.17
same,glycan array binding signal (z-score),[21],-0.149
